# From PubChem
# YB-1 expression = YB-1 expression inhibition; delta delta Cp (YB-1 minus CDIP) (concentration not given with the values); 30,000 compounds, 0.37% hits; U2OS, qRT-PCR YB-1 vs CDIP delta delta Cp, 16 h; hits give high values; zero = DMSO, each unit about twofold;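 active means delta delta Cp rounded down to an integer at or above 3, about 3 SD of DMSO wells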;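 further: higher means less YB-1 transcript or more CDIP transcript relative to DMSO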
# U2OS ROS induce = inducers of reactive oxygen species in cancer cells; U2OS ROS induction, H2DCF-DA fluorescence; ROS induction (% of piperlongumine), % at 10 µM; 46,000 compounds, 2% hits; in the data active means ROS induction above about 79%, passing the limit was not always enough; inconclusive means no clear call, values can overlap the other calls;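 further: 0% = DMSO vehicle median and 100% = reference compound median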
# PD-1 reversal = activators reversing PD-1 mediated T-cell inhibition. activation, % (concentration not given with the values). primary human CD4 T cells, PD-L1 beads, CellTiter-Glo 96 h. 29,000 tested, under 10 active; call rule not given here;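 further: 0% = median vehicle wells and 100% = positive control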
# Numbers without * were called inactive; ? = inconclusive; / = not tested or not shown. Shown are actives, neighbours in structure and some others; about 2.3% of the full set was active somewhere.
SMILES,YB-1 expression,U2OS ROS induce,PD-1 reversal
C[C@H](CO)N1C[C@H](C)[C@H](CN(C)Cc2ccc(Cl)c(Cl)c2)Oc2ccc(NS(=O)(=O)c3cn(C)cn3)cc2CC1=O,13*,17.1,0.0
CCc1ccc(NC(=O)Cc2coc3ccc(C(C)C)cc23)cc1,/,12.4,/
COc1ccc([Si](C)(C)[C@@H]2[C@@H](CCn3cc([C@H](O)c4ccccc4)nn3)O[C@]3(C(=O)N(Cc4ccc(N5CCC5=O)cc4)c4ccccc43)[C@H]2C)cc1,0.58,57.6,/
Cc1c(Br)c([N+](=O)[O-])nn1CC(=O)Nc1cccnc1,/,0.3,1.5
COC(=O)CCCCCCC(=O)N/N=C/c1cc(OC)c(OC)cc1[N+](=O)[O-],-0.278,118.5*,/
CC(=O)Nc1ccc(S(=O)(=O)NC(C)C)cc1,/,-6.8,/
COc1cccc(/C=C2\CC(C)C/C(=C\c3ccccc3OC)C2=O)c1 (stereo not given),/,2.2,/
O=c1cc(CSc2cccc3cccnc23)c2ccc(O)cc2o1,-0.0837,14.8,-5.7
O=C(NO)c1cccc(C(=O)N/N=C/c2cc(O)ccc2O)c1,-1.1,106.6*,/
C[C@H](CO)N1C[C@H](C)[C@@H](CN(C)Cc2ccc(-c3ccccc3)cc2)Oc2ccc(NC(=O)Cc3ccccc3)cc2C1=O,-0.00954,273.6*,-4.8
O=C(N/N=C/c1cc2ccccc2n1S(=O)(=O)c1ccccc1)c1ccccn1,-0.285,4.0,/
COc1ccc([Si](C)(C)[C@H]2[C@H](CCO)O[C@@]3(C(=O)N(Cc4ccc(N5CCOC5=O)cc4)c4ccccc43)[C@@H]2C)cc1,-0.482,129.7*,/
O=c1c2ccccc2nc(SCc2ccc3c(c2)OCO3)n1-c1ccccc1,-0.6,107.2*,1.6
CCOC(=O)c1nc2ccccc2c(=O)n1/N=C/c1cc(Cl)cc(Cl)c1O,-0.164,-4.8,0.4
O=C(COc1ccc(S(=O)(=O)N2CCOCC2)cc1)Nc1ccccc1,/,-11.1,-1.3
C[C@H](CO)N1C[C@H](C)[C@@H](CN(C)Cc2ccc(-c3ccccc3)cc2)Oc2c(NC(=O)c3ccncc3)cccc2C1=O,0.0637,149.1*,-1.7
Cc1ccc(S(=O)(=O)N(C)C[C@H]2Oc3ccc(NC(=O)NC4CCCCC4)cc3CC(=O)N([C@H](C)CO)C[C@H]2C)cc1,-0.0233,-6.0,/
CC(=O)N1CCC(N(C(=O)Nc2ccccc2)C(C)C)CC1,/,-3.7,/
N#Cc1c(C(F)(F)F)cc(-c2cccs2)nc1SCC(=O)Nc1c(F)cccc1F,/,1.7,1.5
CCOC(=O)c1cc(S(=O)(=O)NC(C)CC)cn1C (stereo not given),/,-7.7,/
CCCCc1[nH]nc2c1C1(CCCCC1)C(C#N)=C(N)O2,/,-13.4,/
O=C(/C=C/c1ccccc1)NC(=S)Nc1ccc(C(F)(F)F)cc1,/,-5.2,/
Cn1c2ccccc2c2nnc(SCC(=O)c3ccc(Cl)cc3)nc21,/,117.3*,0.9
O=c1ccc2ccc(Oc3nc(-c4cccnc4)nc4ccccc34)cc2o1,/,8.9,/
Cn1c(SCc2nc(-c3ccc(Br)cc3)no2)nnc1-c1ccco1,/,6.1,0.1
SMILES,YB-1 expression,U2OS ROS induce,PD-1 reversal
CN(C)CCCN1C(=O)[C@@]2(Cc3ccccc31)c1ccccc1C(=O)N(Cc1ccccc1)[C@H]2c1ccc(CO)cc1,0.16,-0.9,/
CCOC(=O)c1sc(SCCS(=O)(=O)c2ccc(Cl)cc2)c2c1CCCC2=O,-0.219,22.3,0.3
CC(C)NC(=O)N(C)C[C@@H]1Oc2c(NC(=O)c3ccncc3)cccc2C(=O)N([C@@H](C)CO)C[C@H]1C,-0.0772,100.7*,/
Cc1noc(C)c1NC(=O)Nc1ccc2c(c1)CC(=O)N([C@H](C)CO)C[C@@H](C)[C@H](CN(C)S(C)(=O)=O)O2,0.519,32.7,0.2
CCOC(=O)c1cnc2c(C)cc(C)cc2c1Nc1ccc(S(=O)(=O)Nc2ncccn2)cc1,/,16.6,/
CN(C)CCCOc1ccc(/C=N/NC(=O)CCCCCCC(=O)Nc2ccccc2O)cc1,0.193,0.4,/
CCc1cccc(CC)c1NC(=S)Nc1ccc(C)cc1,-0.472,-2.4,-5.8
C[C@H](CO)N1C[C@H](C)[C@H](CN(C)S(=O)(=O)c2ccc(Cl)cc2)Oc2ccc(NC(=O)C3CC3)cc2CC1=O,-0.223,123.0*,1.2
O=C(Nc1ccc(N2CCOCC2)cc1)c1cnc2ccccc2n1,/,1.6,/
COc1cccc(C2CC(C(F)(F)F)n3ncc(C(=O)O)c3N2)c1 (stereo not given),-0.0903,13.9,-0.3
Cc1cc(C(=O)Nc2cccc3c2O[C@H](CN(C)Cc2ccc(-c4ccccc4)cc2)[C@@H](C)CN([C@H](C)CO)C3=O)n(C)n1,-0.177,195.5*,-1.1
COc1ccc(-n2c(-c3cccc(OC)c3)csc2=NCc2cccnc2)cc1,0.338,115.9*,0.7
C=C1C2CCC3[C@]4(C)CCC[C@@](C)(C(=O)O)C4CC[C@]3(C2)[C@H]1OC(C)=O (stereo not given in full),-0.213,8.3,1.4
C=CCOC(=O)[C@H]1[C@@H]2C(=O)O[C@@H](c3ccccc3)[C@@H](c3ccccc3)N2[C@@H](c2ccc(OCCOC(=O)[C@@H]3C[C@@H]4C(=O)NCC(=O)N4[C@@H]3c3ccc(O)cc3)cc2)[C@]12C(=O)Nc1ccc(I)cc12,-0.26,9.4,/
COc1cccc(C2CC(C(F)(F)F)n3ncc(C(=O)NCc4cccnc4)c3N2)c1 (stereo not given),/,100.7*,-0.4
NC(=O)CSc1nnc(-c2ccncc2)n1-c1cccc(C(F)(F)F)c1,/,-2.2,0.3
C[C@H](CO)N1C[C@H](C)[C@H](CN(C)Cc2ccc(Oc3ccccc3)cc2)Oc2ccc(NC(=O)Cc3ccccc3)cc2C1=O,-0.275,2.0,/
CCOC(=O)CC(=O)c1ccn(C)n1,/,-11.9,/
COc1cc(NC(=O)COc2ccccc2[N+](=O)[O-])ccc1NC(=O)c1cccs1,/,132.1*,-2.2
Cc1cc(C(=O)Nc2cccc3c2O[C@H](CN(C)S(=O)(=O)c2cccs2)[C@H](C)CN([C@@H](C)CO)C3=O)n(C)n1,20.1*,13.7,1.8
